Laboratory results reported in PubChem BioAssay (Tox21).
Where “and” joins values, the source holds several entries; their conditions need not be identical. Identical values can stand only once. Records with an inconclusive call do not appear. Where a call stands in place of a potency, no number is given. More than one record can exist for a structure, and the calls need not agree. Calls of active or inactive are those of the source. Unless noted, calls follow the shape of the dose curve; as a rule, active = well fitted curve in the direction sought with a large enough effect in the repeat runs; inconclusive = weak or mixed curves; inactive = no such curve, though single readings can be large; an effect the other way counts as inactive or inconclusive.

Experiments:
[1] = Human pregnane X receptor (PXR) small molecule agonists, qHTS cell viability counter screen (AID 1346977); also: nearly all actives have a fitted effect of over 50% in size; also: potency is read from the fitted curve at half-maximal effect
Procedure, shortened: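 In each well, the PXR reporter HepG2 line was checked for viability: CellTiter-Fluor reagent added 23hr post-dosing, fluorescence read after 1hr incubation at 37C.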

[2] = Caspase-3/7 induction in HepG2 cells by small molecules, qHTS assay (AID 1346978); also: nearly all actives have a fitted effect of over 15% in size; also: potency is read from the fitted curve at half-maximal effect
Procedure, shortened: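 Caspase-3/7 induction was measured by Caspase-Glo 3/7 luminescence (30 min, room temperature) after a 17 hr compound exposure of wild-type HepG2 cells seeded at 2,000 per well and pre-incubated 5 hr.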

[3] = Caspase-3/7 induction in CHO-K1 cells by small molecules, qHTS cell viability counter screen (AID 1346979); also: nearly all actives have a fitted effect of over 35% in size; also: potency is read from the fitted curve at half-maximal effect
Procedure, shortened: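 Following a 5hr settling period, CHO-K1 cells at 1,500 per well received DMSO-dissolved compounds. Cell viability was quantified 16hr later by CellTiter-Fluor fluorescence, measured after 1hr with reagent at 37C.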

[4] = Caspase-3/7 induction in CHO-K1 cells by small molecules, qHTS assay (AID 1346980); also: nearly all actives have a fitted effect of over 15% in size; also: potency is read from the fitted curve at half-maximal effect
Procedure, shortened: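 Luminescent Caspase-Glo 3/7 read (30min, room temperature) quantified apoptosis induction. Cells were wild-type CHO-K1, treated with compound for 17hr at 37 C and 5% CO2.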

[5] = Caspase-3/7 induction in HepG2 cells by small molecules, qHTS cell viability counter screen (AID 1346981); also: nearly all actives have a fitted effect of over 30% in size; also: potency is read from the fitted curve at half-maximal effect
Procedure, shortened: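 Fluorescence read-out of live-cell protease activity (CellTiter-Fluor) after 1 hr with reagent. This was measured in the same wells as the caspase-3/7 luminescence, on HepG2 cells exposed to DMSO-dissolved compounds for 16 hr at 37 C.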

[6] = target: Nuclear receptor subfamily 1 group I member 2 (Homo sapiens) (UniProt O75469); test: Human pregnane X receptor (PXR) small molecule agonists, qHTS assay (AID 1346982); also: nearly all actives have a fitted effect of over 35% in size; also: potency is read from the fitted curve at half-maximal effect
Procedure, shortened: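 HepG2 PXR-Luc reporter line, 5% charcoal-stripped FBS; 5 hr pre-incubation, compound (DMSO) 24 hr at 37 C/5% CO2; ONE-Glo 30 min RT; luminescence read-out.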

[7] = target: Nuclear receptor subfamily 1 group I member 2 (Homo sapiens) (UniProt O75469); test: CYP3A4 induction through human pregnane X receptor (PXR) by small molecules, qHTS assay (AID 1346984); also: nearly all actives have a fitted effect of over 40% in size
Procedure, shortened: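 HepG2-derived DPX-2 line carrying PXR plus a CYP3A4-promoter luciferase reporter; cells plated 5 hr, compound-exposed 24 hr at 37C. CYP3A4 activity probed with 3uM (final) Luciferin-IPA for 3hr, then luciferase read after One-Glo.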

[8] = target: Nuclear receptor subfamily 1 group I member 2 (Homo sapiens) (UniProt O75469); test: Human pregnane X receptor (PXR) activation by small molecules, qHTS assay (AID 1346985); also: nearly all actives have a fitted effect of over 40% in size
Procedure, shortened: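 DPX-2 cells (HepG2 co-transfected with a PXR response element and a CYP3A4-promoter luciferase construct) were seeded at 2,000 per well, rested 5 hr at 37C, then exposed to DMSO-dissolved compounds for 24 hr. Activation was read as luciferase luminescence.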

[9] = target: Acetylcholinesterase (Homo sapiens) (UniProt P22303); test: Acetylcholinesterase (AChE) small molecule antagonists: colormetric cell-based qHTS assay (AID 1347395; calls by dose curve; also: nearly all actives have a fitted effect of over 30% in size; also: potency is read from the fitted curve at half-maximal effect)
Procedure, shortened: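 After overnight attachment at 37 C, SH-SY5Y cells get 30 min compound exposure; detection cocktail (acetylthiocholine, DTNB) then incubates 90 min at 37 C, and absorbance reflects AChE-generated thiocholine.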

[10] = target: Acetylcholinesterase (Homo sapiens) (UniProt P22303); test: Acetylcholinesterase (AChE) small molecule antagonists: enzyme-based qHTS assay (AID 1347397; calls by dose curve; also: nearly all actives have a fitted effect of over 55% in size); settings: Potency: AChE enzyme activity inhibition
Procedure, shortened: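 Colorimetric DTNB readout of acetylthiocholine hydrolysis, 10 min at room temperature, after 30 min room-temperature exposure of 50 mU/mL recombinant human enzyme to compound; DMSO vehicle control.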

[11] = target: Acetylcholinesterase (Homo sapiens) (UniProt P22303); test: Acetylcholinesterase (AChE) small molecule antagonists: fluorescence cell-based qHTS assay (AID 1347398; calls by dose curve; also: nearly all actives have a fitted effect of over 50% in size; also: potency is read from the fitted curve at half-maximal effect); settings: Potency: AChE activity
Procedure, shortened: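 Cellular AChE activity read as thiocholine from acetylthiocholine hydrolysis, detected by Thiolite Green fluorescence at 490/520 nm after 40 min at room temperature. Compounds were pre-incubated 30 min at 37 C on adherent SH-SY5Y cells.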

[12] = target: Acetylcholinesterase (Homo sapiens) (UniProt P22303); test: Acetylcholinesterase (AChE) small molecule antagonists: enzyme-based qHTS assay with human liver microsomes (AID 1347399; calls by dose curve; also: nearly all actives have a fitted effect of over 60% in size); settings: Potency: qHTS inhibition
Procedure, shortened: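 Recombinant human AChE (50 mU/mL in the enzyme mix) and human liver microsomes (0.25 mg/mL final) were preincubated with compound and NADPH (0.25 mg/mL final) for 30 min at 37 C. Acetylthiocholine/DTNB was then added; thiocholine was read colorimetrically after 10 min at room temperature.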

[13] = target: Cytochrome P450 2C19 (Homo sapiens) (UniProt P33261); test: Cytochrome P450 Family 2 Subfamily C Member 19 (CYP2C19) small molecule antagonists: luciferase reporter qHTS assay (AID 1671197); also: nearly all actives have a fitted effect of over 65% in size; also: potency is read from the fitted curve at half-maximal effect
Procedure, shortened: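 Light output is proportional to CYP2C19 activity: proluciferin substrate is converted to luciferin, then detected by a luciferin detection reagent that also stops the 1 h, 37C NADPH-driven reaction. Ketoconazole serves as positive control.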

[14] = target: Cytochrome P450 2C9 (Homo sapiens) (UniProt P11712); test: Cytochrome P450 Family 2 Subfamily C Member 9 (CYP2C9) small molecule antagonists: luciferase reporter qHTS assay (AID 1671198); also: nearly all actives have a fitted effect of over 50% in size; also: potency is read from the fitted curve at half-maximal effect
Procedure, shortened: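 Enzyme-substrate mix preincubated with compound 10 min at room temperature; reaction started with NADPH regeneration solution, 1 h 37C. Luminescent luciferin product read after 20 min detection reagent.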

[15] = target: Cytochrome P450 1A2 (Homo sapiens) (UniProt P05177); test: Cytochrome P450 Family 1 Subfamily A Member 2 (CYP1A2) small molecule antagonists: luciferase reporter qHTS assay (AID 1671199); also: nearly all actives have a fitted effect of over 50% in size; also: potency is read from the fitted curve at half-maximal effect
Procedure, shortened: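 Luminescence readout (relative luminescence units) after luciferin detection reagent, 20 min RT. Preceded by 1 h room-temperature CYP1A2 reaction with NADPH regeneration solution following 10 min compound preincubation with enzyme and proluciferin substrate. Furafylline positive control.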

[16] = target: Voltage-gated inwardly rectifying potassium channel KCNH2 (Homo sapiens) (UniProt Q12809); test: Human Ether-a-go-go-Related Gene (hERG) channel small molecule antagonists: fluorescence cell-based qHTS assay (AID 1671200); also: nearly all actives have a fitted effect of over 50% in size; also: potency is read from the fitted curve at half-maximal effect
Procedure, shortened: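 In this thallium-flux screen, overnight-cultured U2OS cells bearing the channel are dye-loaded in darkness for an hour, rested 10 min at room temperature, and then monitored kinetically at 480/540 nm for two minutes post-stimulus.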

[17] = target: Cytochrome P450 2D6 (Homo sapiens) (UniProt P10635); test: Cytochrome P450 Family 2 Subfamily D Member 6 (CYP2D6) small molecule antagonists: luciferase reporter qHTS assay (AID 1671196); also: nearly all actives have a fitted effect of over 50% in size; also: potency is read from the fitted curve at half-maximal effect
Procedure, shortened: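 Luminogenic proluciferin substrate, CYP2D6 enzyme; 10 min RT preincubation with compound, NADPH regeneration system added, 1 h RT. Stop/detection reagent, 20 min RT, luminescence read (RLU). Signal proportional to CYP activity.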

[18] = target: Cytochrome P450 3A4 (Homo sapiens) (UniProt P08684); test: Cytochrome P450 Family 3 Subfamily A Member 4 (CYP3A4) small molecule antagonists: luciferase reporter qHTS assay (AID 1671201); also: nearly all actives have a fitted effect of over 50% in size; also: potency is read from the fitted curve at half-maximal effect
Procedure, shortened: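 CYP3A4 activity was followed with a P450-Glo proluciferin substrate. Test compounds in DMSO were preincubated 10 min; NADPH regeneration then ran 1 h, and light output was read 20 min after detection reagent.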

Sequence of Voltage-gated inwardly rectifying potassium channel KCNH2 (Homo sapiens) (Q12809 whole entry, looked up): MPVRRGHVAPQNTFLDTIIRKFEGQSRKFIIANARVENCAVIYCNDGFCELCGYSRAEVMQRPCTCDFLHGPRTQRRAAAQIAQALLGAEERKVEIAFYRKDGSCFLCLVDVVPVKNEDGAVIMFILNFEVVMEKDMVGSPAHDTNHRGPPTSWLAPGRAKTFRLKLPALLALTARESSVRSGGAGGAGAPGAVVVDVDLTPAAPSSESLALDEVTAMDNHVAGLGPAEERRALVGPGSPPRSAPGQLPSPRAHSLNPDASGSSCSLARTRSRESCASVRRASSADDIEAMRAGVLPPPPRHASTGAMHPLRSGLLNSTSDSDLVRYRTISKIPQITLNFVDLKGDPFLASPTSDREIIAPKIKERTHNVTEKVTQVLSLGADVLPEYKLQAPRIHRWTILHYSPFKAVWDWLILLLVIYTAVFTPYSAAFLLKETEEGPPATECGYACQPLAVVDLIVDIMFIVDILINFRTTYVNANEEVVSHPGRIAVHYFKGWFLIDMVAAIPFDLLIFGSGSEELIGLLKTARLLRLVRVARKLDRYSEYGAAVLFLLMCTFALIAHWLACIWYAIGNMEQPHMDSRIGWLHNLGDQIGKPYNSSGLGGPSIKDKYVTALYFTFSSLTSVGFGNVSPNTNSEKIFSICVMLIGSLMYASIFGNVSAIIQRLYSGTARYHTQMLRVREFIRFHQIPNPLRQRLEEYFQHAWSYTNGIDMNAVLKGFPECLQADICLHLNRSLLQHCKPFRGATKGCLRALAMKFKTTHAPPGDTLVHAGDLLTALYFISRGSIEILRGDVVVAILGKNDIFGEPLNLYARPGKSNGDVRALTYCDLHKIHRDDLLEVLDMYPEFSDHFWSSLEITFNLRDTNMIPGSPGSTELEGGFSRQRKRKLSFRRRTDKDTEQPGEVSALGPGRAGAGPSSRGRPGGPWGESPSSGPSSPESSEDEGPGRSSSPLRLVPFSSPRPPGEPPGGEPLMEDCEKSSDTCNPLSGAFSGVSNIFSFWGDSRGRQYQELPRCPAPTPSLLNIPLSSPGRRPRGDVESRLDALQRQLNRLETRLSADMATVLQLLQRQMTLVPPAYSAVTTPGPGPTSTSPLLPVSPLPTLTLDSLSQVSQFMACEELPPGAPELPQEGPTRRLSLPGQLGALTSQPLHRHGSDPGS
Sequence of Cytochrome P450 2C9 (Homo sapiens) (P11712 whole entry, looked up): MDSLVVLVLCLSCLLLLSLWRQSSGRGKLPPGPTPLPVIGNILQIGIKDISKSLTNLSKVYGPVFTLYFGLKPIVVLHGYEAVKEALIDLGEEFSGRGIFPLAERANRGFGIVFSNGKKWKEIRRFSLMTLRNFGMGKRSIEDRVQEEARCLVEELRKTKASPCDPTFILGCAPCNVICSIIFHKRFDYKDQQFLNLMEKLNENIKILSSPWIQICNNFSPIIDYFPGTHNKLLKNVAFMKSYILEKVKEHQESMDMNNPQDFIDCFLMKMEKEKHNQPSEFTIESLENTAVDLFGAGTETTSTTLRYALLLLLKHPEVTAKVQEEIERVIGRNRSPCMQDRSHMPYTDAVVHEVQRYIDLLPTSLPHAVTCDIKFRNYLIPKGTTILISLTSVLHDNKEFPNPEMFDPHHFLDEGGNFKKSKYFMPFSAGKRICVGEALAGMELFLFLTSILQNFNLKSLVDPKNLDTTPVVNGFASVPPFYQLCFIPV
Sequence of Cytochrome P450 2D6 (Homo sapiens) (P10635 whole entry, looked up): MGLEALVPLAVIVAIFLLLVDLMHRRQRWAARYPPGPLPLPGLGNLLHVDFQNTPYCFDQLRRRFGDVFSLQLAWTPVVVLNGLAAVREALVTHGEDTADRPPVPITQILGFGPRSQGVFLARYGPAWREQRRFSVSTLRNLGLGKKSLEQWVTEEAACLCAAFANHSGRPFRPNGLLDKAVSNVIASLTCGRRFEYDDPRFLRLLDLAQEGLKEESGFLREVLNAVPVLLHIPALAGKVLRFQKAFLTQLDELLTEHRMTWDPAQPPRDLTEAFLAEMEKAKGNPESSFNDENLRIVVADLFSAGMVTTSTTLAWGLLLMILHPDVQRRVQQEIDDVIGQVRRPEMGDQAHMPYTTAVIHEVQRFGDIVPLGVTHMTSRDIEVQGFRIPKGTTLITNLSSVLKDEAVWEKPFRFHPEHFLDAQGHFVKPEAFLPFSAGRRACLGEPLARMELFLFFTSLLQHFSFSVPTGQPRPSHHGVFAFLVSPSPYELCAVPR
Sequence of Cytochrome P450 2C19 (Homo sapiens) (P33261 whole entry, looked up): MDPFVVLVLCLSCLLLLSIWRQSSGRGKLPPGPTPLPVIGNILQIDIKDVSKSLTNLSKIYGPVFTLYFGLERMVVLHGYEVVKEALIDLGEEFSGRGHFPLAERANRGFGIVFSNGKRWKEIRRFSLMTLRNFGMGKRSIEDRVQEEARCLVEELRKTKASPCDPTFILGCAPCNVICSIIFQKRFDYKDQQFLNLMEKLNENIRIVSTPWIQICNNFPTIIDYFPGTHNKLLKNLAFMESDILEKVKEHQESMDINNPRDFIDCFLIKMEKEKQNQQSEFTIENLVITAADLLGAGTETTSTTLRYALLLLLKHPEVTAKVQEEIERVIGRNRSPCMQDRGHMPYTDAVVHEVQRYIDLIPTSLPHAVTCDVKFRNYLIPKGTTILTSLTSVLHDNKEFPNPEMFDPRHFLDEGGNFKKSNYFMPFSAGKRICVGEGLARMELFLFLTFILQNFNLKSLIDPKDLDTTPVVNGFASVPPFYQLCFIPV
Sequence of Cytochrome P450 1A2 (Homo sapiens) (P05177 whole entry, looked up): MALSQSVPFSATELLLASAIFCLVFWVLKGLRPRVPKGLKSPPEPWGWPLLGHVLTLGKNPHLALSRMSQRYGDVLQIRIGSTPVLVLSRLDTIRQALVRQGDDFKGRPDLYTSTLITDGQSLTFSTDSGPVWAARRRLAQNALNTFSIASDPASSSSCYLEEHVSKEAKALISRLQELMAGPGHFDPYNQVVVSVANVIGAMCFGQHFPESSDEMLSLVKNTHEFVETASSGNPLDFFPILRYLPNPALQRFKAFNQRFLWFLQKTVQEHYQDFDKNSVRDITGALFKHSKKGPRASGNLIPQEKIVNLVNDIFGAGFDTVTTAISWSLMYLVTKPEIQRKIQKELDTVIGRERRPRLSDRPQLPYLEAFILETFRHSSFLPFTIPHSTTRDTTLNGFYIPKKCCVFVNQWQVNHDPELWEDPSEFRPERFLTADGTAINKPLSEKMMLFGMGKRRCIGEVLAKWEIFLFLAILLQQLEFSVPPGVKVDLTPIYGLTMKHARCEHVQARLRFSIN
Sequence of Nuclear receptor subfamily 1 group I member 2 (Homo sapiens) (O75469 whole entry, looked up): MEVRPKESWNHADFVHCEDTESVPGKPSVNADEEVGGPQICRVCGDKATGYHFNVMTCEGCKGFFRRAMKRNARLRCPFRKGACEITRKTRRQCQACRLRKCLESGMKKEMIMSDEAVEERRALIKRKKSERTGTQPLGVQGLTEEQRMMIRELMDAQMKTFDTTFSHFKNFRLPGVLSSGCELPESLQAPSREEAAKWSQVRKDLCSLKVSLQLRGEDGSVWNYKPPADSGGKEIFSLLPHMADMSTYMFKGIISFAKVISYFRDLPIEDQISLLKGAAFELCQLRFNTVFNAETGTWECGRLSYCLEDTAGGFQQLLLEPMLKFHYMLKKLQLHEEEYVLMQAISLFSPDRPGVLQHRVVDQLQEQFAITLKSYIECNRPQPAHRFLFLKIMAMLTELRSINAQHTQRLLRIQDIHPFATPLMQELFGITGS
Sequence of Acetylcholinesterase (Homo sapiens) (P22303 whole entry, looked up): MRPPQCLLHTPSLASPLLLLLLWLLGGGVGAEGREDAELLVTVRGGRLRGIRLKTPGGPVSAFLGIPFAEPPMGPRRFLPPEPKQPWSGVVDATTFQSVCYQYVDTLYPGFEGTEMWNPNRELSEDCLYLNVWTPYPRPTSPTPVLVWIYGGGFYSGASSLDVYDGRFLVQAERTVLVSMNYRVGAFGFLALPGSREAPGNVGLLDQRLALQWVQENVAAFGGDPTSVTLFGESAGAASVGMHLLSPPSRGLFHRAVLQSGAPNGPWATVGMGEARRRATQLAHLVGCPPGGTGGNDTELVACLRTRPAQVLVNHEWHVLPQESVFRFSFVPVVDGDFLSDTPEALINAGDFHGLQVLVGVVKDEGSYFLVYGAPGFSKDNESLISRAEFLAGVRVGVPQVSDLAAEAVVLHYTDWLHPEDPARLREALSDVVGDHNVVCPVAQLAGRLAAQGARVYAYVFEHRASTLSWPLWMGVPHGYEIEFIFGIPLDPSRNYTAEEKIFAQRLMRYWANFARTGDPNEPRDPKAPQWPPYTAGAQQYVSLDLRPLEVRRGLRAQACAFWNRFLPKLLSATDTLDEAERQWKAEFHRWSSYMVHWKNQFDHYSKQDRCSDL
Sequence of Cytochrome P450 3A4 (Homo sapiens) (P08684 whole entry, looked up): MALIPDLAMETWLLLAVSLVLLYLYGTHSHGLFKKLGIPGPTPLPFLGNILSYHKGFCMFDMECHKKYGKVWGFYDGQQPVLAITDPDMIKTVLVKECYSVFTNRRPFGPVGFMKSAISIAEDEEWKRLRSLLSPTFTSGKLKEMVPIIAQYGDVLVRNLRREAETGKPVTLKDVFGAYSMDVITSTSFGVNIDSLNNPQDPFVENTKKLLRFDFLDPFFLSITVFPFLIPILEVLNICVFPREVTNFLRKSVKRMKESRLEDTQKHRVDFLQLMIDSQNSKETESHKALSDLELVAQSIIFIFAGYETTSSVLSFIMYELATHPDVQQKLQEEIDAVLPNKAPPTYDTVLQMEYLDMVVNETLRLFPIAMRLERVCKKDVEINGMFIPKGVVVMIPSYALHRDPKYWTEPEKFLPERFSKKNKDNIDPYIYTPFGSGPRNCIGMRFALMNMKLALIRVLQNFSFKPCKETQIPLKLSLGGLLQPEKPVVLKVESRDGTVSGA

Row | SMILES | Potency [1] | Potency [2] | Potency [3] | Potency [4] | Potency [5] | Potency [6] | Potency [7] | Potency [8] | Potency [9] | Potency [10] | Potency [11] | Potency [12] | Potency [13] | Potency [14] | Potency [15] | Potency [16] | Potency [17] | Potency [18]
1 | CCN(CC)C(=S)S | 28.2 µM (active) and inactive | inactive and 27.1 µM (active) | 13.8 µM (active) and 7.65 µM (active) and 27.3 µM (active) | inactive | inactive | 27.1 µM (active) and 61.1 µM (active) | inactive | inactive | inactive | inactive | inactive | inactive | 71.6 µM (active) and 50 µM (active) and inactive | 62.9 µM (active) and 31.7 µM (active) | 40.3 µM (active) | inactive |  | 
2 | c1ccc2nc(N3CCNCC3)ccc2c1 | inactive | inactive | inactive | inactive | inactive | inactive |  |  | inactive | inactive | inactive | inactive | inactive | inactive | 1.23 µM (active) | inactive |  | 
3 | c1cc[n+]2c(c1)-c1cccc[n+]1CC2 | 13.3 µM (active) | inactive | inactive | inactive | inactive | inactive |  |  | inactive | inactive | inactive | inactive |  |  | 30.9 µM (active) | inactive | 7.76 µM (active) | 
4 | O=Cc1ccccc1 | inactive | inactive | inactive | inactive | inactive | inactive |  |  | inactive | inactive | inactive | inactive | inactive | inactive | inactive | inactive | inactive | inactive
5 | CC(Cl)CCl (stereo unspecified) | inactive | inactive | inactive | inactive | inactive | inactive |  |  | inactive | inactive | inactive | inactive |  | inactive | inactive | inactive | inactive | inactive
6 | CSC(C)(C)/C=N/O | inactive | inactive | inactive | inactive | inactive | inactive |  |  | inactive | inactive | inactive | inactive |  |  |  | inactive | inactive | inactive
7 | BrCC(Br)(Br)Br | inactive | inactive | inactive | inactive | inactive | inactive |  |  | inactive | inactive | inactive | inactive |  |  | inactive | inactive | inactive | inactive
8 | C#CC1(O)CCCCC1 | inactive | inactive | inactive | inactive | inactive | inactive |  |  | inactive | inactive | inactive | inactive | inactive | inactive |  | inactive |  | inactive
9 | CC(C)Br | inactive | inactive | inactive | inactive | inactive | inactive |  |  | inactive | inactive | inactive | inactive |  |  |  | inactive | inactive | inactive
10 | NC1CCC(CC2CCC(N)CC2)CC1 (stereo unspecified) | inactive | inactive | inactive | inactive | inactive | inactive |  |  | inactive | inactive | inactive | inactive | inactive |  |  | inactive | 35 µM (active) | 11.1 µM (active)
11 | CCCCC(CC)COC(=O)OOC(C)(C)C (stereo unspecified) | inactive | inactive | inactive | inactive | inactive |  |  |  | inactive | inactive | inactive | inactive | inactive |  |  | inactive | inactive | inactive
12 | COc1ccc2c3c1O[C@H]1[C@H](O)CC[C@H]4[C@@H](C2)N(C)CC[C@@]341 | inactive | inactive | inactive | inactive | inactive |  |  |  | inactive |  | inactive | inactive | inactive |  | inactive | inactive | inactive | 
13 | COC(=O)N(OC)c1ccccc1COc1ccn(-c2ccc(Cl)cc2)n1 | 5.45 µM (active) | inactive | 0.0433 µM (active) | inactive | 54.5 µM (active) |  |  |  | inactive | inactive | inactive | inactive | 0.283 µM (active) | 7.1 µM (active) | 1.12 µM (active) |  | 22.4 µM (active) | inactive
14 | Cc1ccc([N+](=O)[O-])[c]2c1[O][Hg]2 | 6.68 µM (active) | inactive | 1.68 µM (active) | inactive | 21.1 µM (active) | 668 nM (active) |  |  | inactive |  | inactive | inactive | 2.19 µM (active) | 0.871 µM (active) |  | 6.01 µM (active) | 0.871 µM (active) | 7.76 µM (active)
15 | N#Cc1sc2c(=O)c3ccccc3c(=O)c=2sc1C#N | 9.69 µM (active) | inactive | 21.7 µM (active) | inactive | 21.7 µM (active) |  |  |  | 44.8 µM (active) | inactive | 63.3 µM (active) | inactive | 3.99 µM (active) | 3.17 µM (active) |  | 21.9 µM (active) | 35.6 µM (active) | 17.8 µM (active)
16 | CCC[CH2][Sn]([CH2]CCC)([CH2]CCC)[CH2]CCC | 15.4 µM (active) | 68.6 µM (active) | 9.69 µM (active) | 17.2 µM (active) | 61.1 µM (active) | 6110 nM (active) |  |  | inactive | inactive |  | inactive | 35.6 µM (active) |  |  |  | 20 µM (active) | inactive
